# According to the supplement of paper PMC13380429:
# Unmarked numbers belong to inactive results.
# Tested on: Vero E6 infected with SARS-CoV-2
# Assay: inhibition of SARS-CoV-2 cytopathic effect; higher = more antiviral protection, active = above 15
# Details: 48 h
SMILES,inhibition of SARS-CoV-2 cytopathic effect (1 nM),inhibition of SARS-CoV-2 cytopathic effect (8.33 nM),inhibition of SARS-CoV-2 cytopathic effect (100 nM),inhibition of SARS-CoV-2 cytopathic effect (833.33 nM),inhibition of SARS-CoV-2 cytopathic effect (10000 nM)
CC(C)C[C@H](NC(=O)CNC(=O)c1cc(Cl)ccc1Cl)B1OC(=O)C(CC(=O)O)(CC(=O)O)O1 [ixazomib-citrate],2.06%,1.34%,22.3% (active),29% (active),20.8% (active)
CCNC(=O)[C@@H]1CCCN1C(=O)[C@H](CCCNC(=N)N)NC(=O)[C@H](CC(C)C)NC(=O)[C@@H](C)NC(=O)[C@H](Cc1ccc(O)cc1)NC(=O)[C@H](CO)NC(=O)[C@H](Cc1c[nH]c2ccccc12)NC(=O)[C@H](Cc1cnc[nH]1)NC(=O)[C@@H]1CCC(=O)N1 [alarelin],-0.73%,-1.67%,0.97%,1.34%,-0.57%
CN(C)[C@@H]1C(O)=C(C(N)=O)C(=O)[C@@]2(O)C(O)=C3C(=O)c4c(O)cccc4[C@@](C)(O)[C@H]3[C@H](O)[C@@H]12 [oxytetracycline],-0.32%,-3.1%,-1.01%,-0.96%,-0.98%
CC[C@H](C)[C@@H]1NC(=O)[C@H](Cc2ccc(O)cc2)NC(=O)[C@@H](N)CSSC[C@@H](C(=O)N2CCC[C@H]2C(=O)N[C@@H](CC(C)C)C(=O)NCC(N)=O)NC(=O)[C@H](CC(N)=O)NC(=O)[C@H](CCC(N)=O)NC1=O [oxytocin],5.14%,3.79%,3.52%,0.66%,-0.57%
O=C(NCc1ccc(F)cc1)N1CCN2C(=O)OC(c3ccccc3)(c3ccccc3)[C@@H]2C1 (racemic),1.17%,1.29%,3.05%,3.22%,-6.01%
COc1cc2c(Oc3ccc4[nH]c(C)cc4c3F)ccnc2cc1OCC1(N)CC1 [anlotinib],1.84%,-1.41%,1.56%,1.39%,-7.82%
Cc1ccccc1N1CCN(S(=O)(=O)C[C@]23CC[C@H](C[C@@H]2NC(=O)[C@@H](N)CCS(C)(=O)=O)C3(C)C)CC1,0.06%,2.09%,2.92%,1.11%,0.11%
Oc1cccc(-c2c3nc(c(-c4cccc(O)c4)c4ccc([nH]4)c(-c4cccc(O)c4)c4nc(c(-c5cccc(O)c5)c5ccc2[nH]5)CC4)C=C3)c1 [temoporfin],-0.78%,3.96%,-0.62%,-2.48%,-5.99%
CC(=O)Oc1ccccc1C(=O)Oc1ccccc1C(=O)O [acetylsalicylsalicylic-acid],-1.51%,0.51%,2.44%,-0.27%,1.17%
COC(=O)c1cc(OC)c2c(c1-c1c(CO)cc(OC)c3c1OCO3)OCO2 [bicyclol],-2.07%,1.38%,-0.88%,-0.4%,-3.03%
COc1cc(N)c(Cl)cc1C(=O)NC1CCN(Cc2ccccc2)CC1 [clebopride],-1.61%,-0.47%,-0.47%,6.56%,0.26%
O=S(=O)(c1ccccc1)N(CC(F)(F)F)c1ccc(C(O)(C(F)(F)F)C(F)(F)F)cc1,1.99%,0.95%,-0.31%,2.71%,-0.14%
O=C(c1cn(Cc2cncn2Cc2ccc(Br)cc2)cc1-c1cccc2ccccc12)N1CCOCC1,-2.2%,-3.17%,-1.58%,-0.44%,-3.78%
CCn1nc(C(=O)O)c(=O)c2cc3c(cc21)OCO3 [cinoxacin],0.52%,-0.24%,0.19%,0.12%,-1.09%
C=CCc1cccc(/C=N/NC(=O)CN2CCN(Cc3ccccc3)CC2)c1O,0.07%,0.95%,4.72%,0.65%,-2.23%
CC(C)(Oc1ccc(C(=O)c2ccc(Cl)cc2)cc1)C(=O)O [fenofibric-acid],0.66%,-0.84%,0.44%,1.29%,-0.37%
C=CC1=C(C)c2cc3[nH]c(cc4nc(cc5[nH]c(cc1n2)c(C)c5CCC(=O)O)C(CCC(=O)O)=C4C)c(C)c3C=C [protoporphyrin-IX],-0.78%,-0.99%,-0.13%,-0.31%,-4.69%

SMILES,inhibition of SARS-CoV-2 cytopathic effect (1 nM),inhibition of SARS-CoV-2 cytopathic effect (8.33 nM),inhibition of SARS-CoV-2 cytopathic effect (100 nM),inhibition of SARS-CoV-2 cytopathic effect (833.33 nM),inhibition of SARS-CoV-2 cytopathic effect (10000 nM)
CC[C@H](C)[C@@H]([C@@H](CC(=O)N1CCC[C@H]1[C@H](OC)[C@@H](C)C(=O)N[C@@H](Cc1ccccc1)c1nccs1)OC)N(C)C(=O)[C@@H](NC(=O)[C@H](C(C)C)N(C)C)C(C)C [dolastatin-10],-1.47%,0.79%,-2.31%,-3%,0.49%
Cc1cc(Cn2nnc3c(-c4ccco4)nc(N)nc32)ccc1N [vipadenant],3.17%,2.89%,2.73%,-0.18%,0.65%
Clc1ccc2c(c1)N=C(N1CCNCC1)c1ccccc1N2 [desmethylclozapine],1.9%,0.8%,0.19%,2.8%,-4.43%
O=C(O)C1=CCNCC1 [isoguvacine],0.65%,0.98%,0.98%,3.23%,2.12%
C[N+](C)(C)CCCCCCCCCC[N+](C)(C)C [decamethonium],-3.35%,-4.24%,-5.16%,-3.23%,-1.94%
O=C(O)[C@H](Cc1c[nH]c2ccccc12)N1C(=O)c2ccccc2C1=O,2.9%,3.8%,-0.51%,-0.14%,0.14%
C[C@@H]1CC[C@@]2(OC1)O[C@H]1C[C@H]3[C@@H]4CC=C5C[C@@H](O)CC[C@]5(C)[C@H]4CC[C@]3(C)[C@H]1[C@@H]2C [diosgenin],-0.61%,-0.09%,0.12%,-2.38%,-1.29%
CC(C)c1ccc(NC(=O)c2cccs2)c(-c2nc3ccccc3[nH]c2=O)c1,-1.18%,-0.5%,0.48%,-0.61%,-1.09%
C=CCN1C[C@H](C(=O)N(CCCN(C)C)C(=O)NCC)C[C@@H]2c3cccc4[nH]cc(c34)C[C@H]21 [cabergoline],-19%,-12.2%,-10%,-8.73%,-14.1%
CC1(C)O[C@@H]2C[C@H]3[C@@H]4CCC5=CC(=O)C=C[C@]5(C)[C@H]4[C@@H](O)C[C@]3(C)[C@]2(C(=O)CO)O1 [desonide],1.41%,2.82%,5.19%,5.19%,1.37%
CC[C@H](C)[C@H](N)C1=N[C@H](C(=O)N[C@@H](CC(C)C)C(=O)N[C@H](CCC(=O)[O-])C(=O)N[C@H](C(=O)N[C@H]2CCCCNC(=O)[C@H](CC(N)=O)NC(=O)[C@@H](CC(=O)[O-])NC(=O)[C@H](Cc3cnc[nH]3)NC(=O)[C@@H](Cc3ccccc3)NC(=O)[C@H]([C@@H](C)CC)NC(=O)[C@@H](CCCN)NC2=O)[C@@H](C)CC)CS1.[Zn+2] [bacitracin-zinc],1.46%,1.2%,2.85%,-0.14%,0.15%
CC[N+](CC)(CC)CCOc1ccc(/C=C/c2ccccc2)cc1,-0.65%,1.39%,2.2%,1.89%,7.99%
Cc1sc2c(c1C)C(c1ccc(Cl)cc1)=N[C@@H](CC(=O)Nc1ccc(OCCOCCOCCOCCNc3cccc4c3C(=O)N(C3CCC(=O)NC3=O)C4=O)cc1)c1nnc(C)n1-2 (stereo not given in full),-0.01%,-1.32%,-2.57%,1.39%,-3.1%
O=C(O)c1ccccc1 [benzoic-acid],0.45%,-0.31%,-1.57%,-0.13%,-0.09%
NCC(O)(CS(=O)(=O)O)c1ccc(Cl)cc1 (stereo not given) [2-hydroxysaclofen],0.19%,1.62%,-0.08%,3.7%,0.53%
CNS(=O)(=O)CCc1ccc2[nH]cc(C3CCN(C)CC3)c2c1 [naratriptan],-2.05%,0.47%,2.08%,-3.05%,-1.76%
CC(=O)Nc1ccc(S(=O)(=O)c2ccc(NC(C)=O)cc2)cc1 [acedapsone],-1.54%,-3.01%,-3.82%,-1.51%,5.34%
